According to paper PMC5540273 (PLoS ONE, 2017):
Read-outs that look alike come from different tables or passages of the source.

Experiments:
LCK = details: concentration: 1 μM, replicates: in singlicate; n = 1
LIMK1 = details: concentration: 1 μM, replicates: in singlicate; n = 1
LIMK2 = details: concentration: 1 μM, replicates: in singlicate; n = 1
LKB1 = tested on: T1, LKB1; details: concentration: 1 μM, replicates: in singlicate; n = 1
T1 construct: gene STK11

LOK = tested on: T2, LOK; details: concentration: 1 μM, replicates: in singlicate; n = 1
T2 construct: gene STK10

LRRK2 = details: n = 1
LTK = details: concentration: 1 μM, replicates: in singlicate; n = 1
LYN = details: concentration: 1 μM, replicates: in singlicate; n = 1
LZK = tested on: T3, LZK; details: concentration: 1 μM, replicates: in singlicate; n = 1
T3 construct: gene MAP3K13

MAK = details: concentration: 1 μM, replicates: in singlicate; n = 1
[1] = concentration: 1 μM, replicates: in singlicate
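Also: KINOMEscan kinase panel screen.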

Compound | %Inh (LCK) [%] | %Inh (LIMK1) [%] | %Inh (LIMK2) [%] | %Inh (LKB1) [%] | %Inh (LOK) [%] | %Inh (LRRK2; [1]) [%] | %Inh (LTK) [%] | %Inh (LYN) [%] | %Inh (LZK) [%] | %Inh (MAK) [%] | %Inh (LRRK2; 1 µM) [%]
Fc1cc(Cl)ccc1Nc1ccnc2cc(-c3ccc(CN4CCSCC4)o3)ccc12 [GW560106] | 98.4 | 0 | 0 | 11 | 73 | 22 | 61 | 74 | 32 | 32 | –
NCCC(NC(=O)c1cc(Br)c(-c2ccnc3[nH]ccc23)s1)c1ccccc1.O=C(O)C(F)(F)F.O=C(O)C(F)(F)F (centres unmarked) [GSK1307810] | 12 | 12 | 30 | 29 | 0 | 14 | 0 | 7 | 30 | 30 | –
CNc1nccc(-c2ccc3c(N)n[nH]c3c2)n1 [GSK2206003] | 19 | 0 | 0 | 5 | 23 | 1 | 27 | 0 | 0 | 29 | –
Nc1ncc(-c2cn[nH]c2)c2scc(-c3ccc4c(c3)CCN4C(=O)Cc3ccccc3)c12 [GSK2593067] | 96.5 | 17 | 49 | 2 | 98.6 | 52 | 67 | 80 | 0 | 10 | –
CC(=O)Nc1cn2nc(Oc3cccc(NC(=O)c4cccc(C(F)(F)F)c4)c3)ccc2n1 | 99.5 | 0 | 14 | 0 | 90.1 | 8 | 0 | 97.9 | 0 | 0 | –
CC(C)c1nc(-c2ccc(F)c(NS(=O)(=O)c3c(F)cccc3F)c2)c(-c2ccnc(Nc3ccc(N4CCOCC4)nc3)n2)s1 [GSK1804250] | 99.6 | 100 | 100 | 0 | 99.3 | 9 | 6 | 93.8 | 58 | 24 | –
CCn1cnc2c(NCc3ccccc3)ncnc21 [SKF-96418] | 0 | 0 | 0 | 25 | 5 | 0 | 0 | 0 | 34 | 0 | –
Cc1cc(-c2c(-c3ccc(F)cc3)ncn2CCCN2CCOCC2)nc(N)n1 [SB-222517] | 12 | 0 | 0 | 45 | 18 | 0 | 4 | 17 | 0 | 35 | –
N#Cc1cnc2cc(-c3cnc(CNCCN4CCOCC4)s3)ccc2c1Nc1ccc(Oc2ccccc2)cc1 [GW664114] | 99.7 | 6 | 0 | 0 | 88 | 0 | 0 | 90 | 76 | 28 | –
O=C(Nc1n[nH]c2nc(-c3cccc(O)c3)ccc12)C1CC1 [SB-711805] | 25 | 0 | 0 | 14 | 15 | 0 | 12 | 5 | 0 | 0 | –
CN(c1ccc(NC(=O)N2CCN(CCCN3CCOCC3)CC2)cc1)c1ccnc(Nc2ccc(CS(C)(=O)=O)cc2)n1.Cl [GW830899] | 16 | 2 | 6 | 0 | 72 | 0 | 0 | 0 | 0 | 0 | –
COc1cc(Nc2nccc(N3CCC(NS(=O)(=O)c4ccc(NC(C)=O)cc4)CC3)n2)cc(OC)c1OC [GSK1379825] | 18 | 93 | 100 | 0 | 2 | 29 | 0 | 56 | 27 | 61 | –
CN(C)c1ncnc2nc[nH]c12 [SKF-31736] | 0 | 0 | 0 | 0 | 2 | – | 0 | 0 | 8 | 0 | 0
Cc1ccc(O)cc1Nc1ccnc2cc(-c3ccc(CN4CCCCC4)o3)ccc12 [GW557777] | 99.7 | 6 | 8 | 0 | 17 | 19 | 0 | 95.3 | 0 | 0 | –
O=C(O)C(F)(F)F.O=c1[nH]ccc2nc(N[C@@H]3CCNC3)nc(Nc3cc(Cl)cc(Cl)c3)c12 [GSK2188764] | 0 | 19 | 13 | 43 | 70 | 97.3 | 31 | 21 | 7 | 16 | –
CCn1c(-c2nonc2N)nc2c(-c3ccccc3)ncc(OCCCN)c21.O=C(O)C(F)(F)F.O=C(O)C(F)(F)F [GSK260205] | 29 | 1 | 0 | 0 | 98.7 | 28 | 0 | 0 | 0 | 0 | –
CN(c1ccc(F)c(NC(=O)c2cccc(OC(C)(C)C#N)c2Cl)c1)c1ccc2nc(NC(=O)C3CC3)sc2n1 | 97.9 | 0 | 0 | 11 | 95.4 | 9 | 0 | 93.1 | 46 | 0 | –
Cl.O=C(Nc1ccc(Oc2ccc3[nH]c(NC(=O)c4ccco4)nc3c2)cc1)Nc1cc(C(F)(F)F)ccc1F [GW683134] | 98.4 | 17 | 0 | 0 | 99.7 | 65 | 74 | 70 | 0 | 19 | –
Cn1cc(-c2ccc3c(c2)CCN3C(=O)Cc2cc(F)cc(C(F)(F)F)c2)c2c(N)ncnc21 [GSK2635225] | 62 | 0 | 0 | 16 | 84 | 0 | 18 | 26 | 3 | 26 | –
COc1cc(Nc2ccnc3cc(-c4ccncc4)ccc23)cc(OC)c1OC.Cl [GW494610] | 98.6 | 0 | 0 | 0 | 96.9 | 27 | 24 | 67 | 31 | 20 | –
O=C(Nc1n[nH]c2nc(-c3ccccc3)ccc12)C1CC1 [SB-708999] | 9 | 0 | 31 | 0 | 30 | 0 | 0 | 21 | 2 | 38 | –
CC(C)c1nc(-c2cccc(NS(=O)(=O)c3c(F)cccc3F)c2)c(-c2ccnc(Nc3ccc(N4CCOCC4)nc3)n2)s1.Cl [GSK1723980] | 99.7 | 100 | 100 | 4 | 99.1 | 18 | 0 | 97.8 | 52 | 70 | –
CC(C)(C)c1ccc(C(=O)Nc2cn3cc(-n4ccnc4)ccc3n2)cc1 | 0 | 0 | 10 | 0 | 0 | 12 | 0 | 10 | 0 | 18 | –
COc1ccc(C2=C(Nc3cccc(O)c3)C(=O)NC2=O)cc1 [SB-390766] | 0 | 0 | 10 | 0 | 0 | 5 | 30 | 52 | 6 | 0 | –
COc1cccc(-c2nc(-c3ccccc3)[nH]c2-c2ccncc2)c1 [SB-610250] | 16 | 20 | 0 | 4 | 0 | 14 | 0 | 0 | 0 | 47 | –
Cc1ccc(NC(=O)c2ccc(Cl)c(Cl)c2)cc1-c1ccc(C(=O)Nc2ccncc2)cc1 [GSK1398460] | 91.9 | 19 | 0 | 0 | 0 | 0 | 11 | 83 | 0 | 100 | –
COC(=O)Nc1nc2cc(Oc3ccc(NC(=O)Nc4cccc(SC)c4)cc3)ccc2[nH]1.Cl [GW697999] | 68 | 0 | 4 | 17 | 99.4 | 18 | 0 | 24 | 23 | 14 | –
COc1cccc(C2=C(Nc3cccc(O)c3)C(=O)NC2=O)c1 [SB-390771] | 11 | 9 | 18 | 0 | 0 | 0 | 6 | 24 | 0 | 25 | –
COC(=O)Nc1nc2ccc(Oc3ccc(CC(=O)Nc4cc(C(F)(F)F)ccc4F)cc3)cc2[nH]1 [GW680903] | 22 | 1 | 7 | 0 | 78 | 33 | 0 | 7 | 28 | 37 | –
